Inconclusive results are not listed. Where a call stands in place of a potency, no number is given. Values without a mark were called inactive. The source made the active and inactive calls. The call rests on the fitted dose curve.
assay: qHTS assay to identify small molecule antagonists of the estrogen receptor alpha (ER-alpha) signaling pathway using the BG1 cell line (AID 743080); conditions: BG1Luc4E2 ERE-luciferase antagonist mode, luminescence; series mostly up to 70.3 µM;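 further: BG1 cells stimulated with 17beta-estradiol alongside compound; nearly all actives have a fitted effect of over 25% in size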
Description: National Center for Advancing Translational Sciences [NCATS]
NIH Chemical Genomics Center [NCGC]
U.S. Environmental Protection Agency [EPA]
National Institutes of Environmental Health Sciences [NIEHS]
National Toxicology Program [NTP]
U.S. Food and Drug Administration [FDA]
Estrogen receptor (ER), a nuclear hormone receptor, plays an important role in development, metabolic homeostasis and reproduction. Endocrine disrupting chemicals (EDCs) and their interactions with steroid hormone receptors like ER causes disruption of normal endocrine function. Therefore, it is important to understand the effect of environmental chemicals on the ER signaling pathway. To identify ER antagonists, BG1-Luc-4E2 cell line (provided by Dr. Michael Denison from University of California) has been used to screen the Tox21 10K compound library. BG1Luc4E2 cell line endogenously expresses full-length ER-alpha and is stably transfected with a plasmid containing four estrogen responsive elements (ERE) upstream of a luciferase reporter gene.
Tox21 Assay Protocol Summary:
BG1-Luc-4E2 cells were cultured in phenol red free assay medium containing 10% charcoal stripped FBS for 5 days before the assay was performed. The cells were dispensed at 4,000 cells/4 uL of assay medium per well into white wall/solid-bottom 1536-well plates using a Multidrop Combi (ThermoFisher Scientific, Waltham, MA) dispenser. The assay plates were incubated at a 37C and 5% CO2 for 24 h, and then 23 nL of compounds dissolved in DMSO, positive controls or DMSO only was transferred to the assay plate using a Pintool station (Kalypsys, San Diego, CA), followed by addition of 1 uL of 17beta-estradiol in assay medium using a Flying Reagent Dispenser (Aurora Discovery, San Diego, CA). After the plates were incubated at 37 C and 5% CO2 for 21.5 h, 1 uL of CellTiter-Fluor reagent (Promega, Madison, WI) of measuring cytotoxicity was added using Flying Reagent Dispenser (FRD) to each well. The assay plates were incubated at 37 C and 5% CO2 for additional 30 min and the fluorescence intensity was quantified by a ViewLux plate reader (PerkinElmer, Shelton, CT). For measuring luciferase reporter gene activity, 4 uL of ONE-Glo reagent (Promega) was added to each plate using an FRD and luminescence was quantified by a ViewLux plate reader after 30 min incubation at room temperature.

SMILES	Potency	activity change, negative = inhibition
Cc1ncc([C@@H](CCCCCCc2ccc3c(n2)NCCC3)CC(=O)O)cn1	inactive	
CCOC(=O)COc1cc(-n2ncc(C(F)(F)F)c(C)c2=O)c(F)cc1Cl	inactive	
CC(=O)NC(=O)c1ccccc1O	inactive	
C=CC(C)(CCC=C(C)C)OC(=O)CC (stereo not given)	inactive	
CCCCN(CCC(=O)OCC)C(C)=O	inactive	
NC(CCC(=O)O)C(=O)O (stereo not given)	inactive	
CC(COc1ccccc1)NN (stereo not given)	inactive	
CCOC(=O)COC(=O)c1ccccc1C(=O)OCC	inactive	
Clc1cc(Cl)cc(Cl)c1	inactive	
CC(C)(C)C(=O)c1ccccc1	inactive	
CCCCCCCC1CCCC1=O (stereo not given)	inactive	
CCCCOC(=O)CCC(C)=O	inactive	
CCN[C@@H]1C[C@H](N)[C@@H](OC2OC(CN)=CCC2N)[C@H](O)[C@H]1O[C@H]1OC[C@](C)(O)[C@H](NC)[C@H]1O (stereo not given in full)	inactive	
CCOCC(C)O (stereo not given)	inactive	
C=CCOCC(O)CO (stereo not given)	inactive	
CC(C)(C)C(=O)Oc1ccc(S(=O)(=O)Nc2ccccc2C(=O)NCC(=O)O)cc1	inactive	
CO[Si](C)(OC)c1ccccc1	inactive	
C=C[Si](OC(C)=O)(OC(C)=O)OC(C)=O	inactive	
CC(C)(N)C#N	inactive	
CCCCCC(=O)OCCc1ccccc1	inactive	

SMILES	Potency	activity change, negative = inhibition
CC1=CC(=O)[C@H]2C[C@@H]1C2(C)C	inactive	
O=S(=O)(O)c1cccc(S(=O)(=O)O)c1	inactive	
Cc1ccc(-c2ncc(Cl)cc2-c2ccc(S(C)(=O)=O)cc2)cn1	inactive	
CCCCCCCCCC[N+](C)(C)[O-]	inactive	
COCCOC[C@H](CC1(C(=O)NC2CCC(C(=O)O)CC2)CCCC1)C(=O)Oc1ccc2c(c1)CCC2 (stereo not given in full)	inactive	
CC1OC1C1CCC2(C)OC2C1 (stereo not given)	inactive	
CCC(C(=O)NC(=O)NC(C)=O)c1ccccc1 (stereo not given)	inactive	
[O-][n+]1cccc(CO)c1	inactive	
CN1[C@@H]2CC[C@H]1CC(OC(=O)C(O)c1ccccc1)C2 (stereo not given in full)	inactive	
CC(=O)c1ccc2ccccc2c1	inactive	
Cc1cc(C)c(N=Nc2c(O)c(S(=O)(=O)O)cc3cc(S(=O)(=O)O)ccc23)cc1C		-1.62% [at 8.47 µM]
COc1cc(-c2ccc(=O)[nH]n2)ccc1OC(F)F	inactive	
Nc1c2c(nc3c1CCC3)CCCC2	inactive	
C=CC(=O)OCCCl	inactive	
CC(=O)Oc1cccc(C)c1	inactive	
Nc1ccn([C@@H]2O[C@H](CO)[C@@H](O)[C@@H]2O)c(=O)n1	inactive	
CCOC(=O)c1ccccc1	inactive	
CCC1C(=O)OCC1Cc1cncn1C (stereo not given)	inactive	
CCCC(C)C(=O)OCC (stereo not given)	inactive	
O=C(CO)[C@@H](O)[C@H](O)[C@@H](O)CO	inactive	
